Test [1] is described as follows: antimalarial activity against Dd2 strain (AID 2302;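 active means growth inhibition above 50% at the single 2 µM test dose, taken to imply half-maximal potency below 2 µM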;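 further: 0% = DMSO untreated growth and 100% = chloroquine plus artemisinin killed control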). Particulars: P. falciparum Dd2 in RBCs, LDH growth readout, 72 h; at 2 µM; active compounds read high.
A short description of test [2]: HepG2 cytotoxicity, primary screen, cytotoxicity control for P. falciparum antimalarial project, cell-based, ATP luminescence (AID 2303;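 active means inhibition above 50%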;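 further: 0% = DMSO wells and 100% = digitonin-killed cells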). Particulars: HepG2 viability, 24-48 h, at 10 µM, active compounds read high.
For test [3], the target named is L-lactate dehydrogenase (Plasmodium falciparum (isolate CDC / Honduras)) (UniProt Q27743). In words: PfLDH activity inhibition – cell lysate, 3D7 strain, counter-screen for P. falciparum growth inhibition project (AID 2304).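 Further: 0% = vehicle and 100% = reference inhibitor.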 Particulars: P. falciparum 3D7 crude extract, LDH APAD/NBT absorbance; at 2 µM; active compounds read high. A general note: The purpose of a counterscreen is to sort out artefacts and off-target activity.
Chain of L-lactate dehydrogenase (Plasmodium falciparum (isolate CDC / Honduras)) (Q27743 whole entry, looked up): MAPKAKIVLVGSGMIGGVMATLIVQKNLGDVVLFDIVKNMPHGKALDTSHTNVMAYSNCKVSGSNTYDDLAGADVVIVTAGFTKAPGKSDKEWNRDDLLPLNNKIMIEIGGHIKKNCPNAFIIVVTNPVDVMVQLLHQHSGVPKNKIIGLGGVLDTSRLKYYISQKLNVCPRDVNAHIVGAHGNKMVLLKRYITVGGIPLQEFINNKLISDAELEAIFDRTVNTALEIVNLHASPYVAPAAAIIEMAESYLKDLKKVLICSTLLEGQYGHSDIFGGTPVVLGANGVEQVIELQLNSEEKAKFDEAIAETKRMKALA

Test [4] can be described thus: inhibition of 3D7 malaria parasite growth – strain 3D7 (AID 2306).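 Further: 0% = DMSO wells and 100% = chloroquine plus artemisinin control wells.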 Particulars: P. falciparum 3D7 erythrocytic growth, LDH absorbance, 72 h; at 2 µM; active compounds read high.
The target of test [5] is Calcium-dependent protein kinase 1 (Plasmodium falciparum (isolate 3D7)) (UniProt P62344). Kind of test: PfCDPK1 kinase inhibitors, biochemical, TCAMS library (AID 1159585; cut-off not given, nearly all actives have IC50 up to about 0.98 µM;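 further: inhibitors leave more ATP so luminescence rises with inhibition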). The settings on record: recombinant PfCDPK1, Kinase-Glo ATP depletion luminescence. (Kinase-Glo measures the ATP left after a reaction by luminescence.)
Chain of Calcium-dependent protein kinase 1 (Plasmodium falciparum (isolate 3D7)) (P62344 whole entry, looked up): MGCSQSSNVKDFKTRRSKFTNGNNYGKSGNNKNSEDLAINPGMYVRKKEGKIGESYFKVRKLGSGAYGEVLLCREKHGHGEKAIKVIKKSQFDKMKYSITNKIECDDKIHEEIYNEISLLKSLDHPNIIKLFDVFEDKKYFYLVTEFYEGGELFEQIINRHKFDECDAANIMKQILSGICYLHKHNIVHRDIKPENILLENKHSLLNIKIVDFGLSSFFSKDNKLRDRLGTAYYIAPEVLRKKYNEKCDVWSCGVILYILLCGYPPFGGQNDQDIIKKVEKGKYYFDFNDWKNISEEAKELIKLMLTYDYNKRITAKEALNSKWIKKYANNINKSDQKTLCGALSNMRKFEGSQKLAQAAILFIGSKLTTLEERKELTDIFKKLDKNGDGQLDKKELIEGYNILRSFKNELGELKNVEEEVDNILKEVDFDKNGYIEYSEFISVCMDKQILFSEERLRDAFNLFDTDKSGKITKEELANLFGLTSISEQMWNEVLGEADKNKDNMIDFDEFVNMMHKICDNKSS
Test [6] addresses Plasmodium falciparum protein kinase 6 (PK6, PF3D7_1337100) (UniProt Q8IDW1). Kind of test: PfPK6 kinase inhibitors, biochemical, TCAMS library (AID 1159586). Particulars: recombinant PfPK6, Kinase-Glo ATP depletion luminescence.
Test [7] addresses Protein kinase 7 (PK7), Plasmodium falciparum 3D7 (PF3D7_0213400) (UniProt Q7YTF7). Kind of test: inhibition of Plasmodium PK7 catalytic activity – biochemical, TCAMS antimalarial set, Kinase-Glo luminescence (AID 1159587). The settings on record: recombinant PfPK7, Kinase-Glo ATP depletion luminescence.
In test [8] the target is Calcium-dependent protein kinase 4 (Plasmodium falciparum (isolate 3D7)) (UniProt Q8IBS5). Kind of test: PfCDPK4 kinase inhibitors, biochemical, TCAMS library (AID 1159588; cut-off not given, nearly all actives have IC50 up to about 0.91 µM). Particulars: recombinant PfCDPK4, Kinase-Glo ATP depletion luminescence.
Chain of Calcium-dependent protein kinase 4 (Plasmodium falciparum (isolate 3D7)) (Q8IBS5 whole entry, looked up): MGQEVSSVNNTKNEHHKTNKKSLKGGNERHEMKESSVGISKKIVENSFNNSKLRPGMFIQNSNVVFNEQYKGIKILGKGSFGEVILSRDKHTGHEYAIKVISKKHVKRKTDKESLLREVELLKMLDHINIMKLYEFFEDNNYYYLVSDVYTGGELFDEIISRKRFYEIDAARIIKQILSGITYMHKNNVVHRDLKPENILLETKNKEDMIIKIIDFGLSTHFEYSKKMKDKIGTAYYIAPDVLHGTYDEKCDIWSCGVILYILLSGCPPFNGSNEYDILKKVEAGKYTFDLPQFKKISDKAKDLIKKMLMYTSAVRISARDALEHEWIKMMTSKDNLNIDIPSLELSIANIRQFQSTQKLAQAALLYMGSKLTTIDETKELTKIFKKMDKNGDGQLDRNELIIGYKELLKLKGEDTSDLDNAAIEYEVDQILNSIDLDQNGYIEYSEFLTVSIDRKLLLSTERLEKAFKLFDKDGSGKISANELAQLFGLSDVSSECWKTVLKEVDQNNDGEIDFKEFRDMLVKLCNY

By inhibition is commonly meant the relative decrease from the control value, in per cent.

Unmarked numbers belong to inactive results. For part of these data: Results with a measured potency or affinity are listed apart. Activity calls are given as the source filed them. Unless noted, how the calls were made is not given here.

Chain of Protein kinase 7 (PK7), Plasmodium falciparum 3D7 (PF3D7_0213400) (Q7YTF7 1-343): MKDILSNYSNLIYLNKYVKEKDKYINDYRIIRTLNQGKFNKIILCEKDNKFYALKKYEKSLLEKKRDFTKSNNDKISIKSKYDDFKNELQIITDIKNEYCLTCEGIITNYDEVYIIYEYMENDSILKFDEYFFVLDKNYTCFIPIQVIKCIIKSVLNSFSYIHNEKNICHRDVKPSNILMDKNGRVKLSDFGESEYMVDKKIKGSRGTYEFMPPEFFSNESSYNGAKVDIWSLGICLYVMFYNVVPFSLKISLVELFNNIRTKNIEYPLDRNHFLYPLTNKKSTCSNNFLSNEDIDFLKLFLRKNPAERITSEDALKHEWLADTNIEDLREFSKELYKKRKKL
Chain of Plasmodium falciparum protein kinase 6 (PK6, PF3D7_1337100) (Q8IDW1 1-305): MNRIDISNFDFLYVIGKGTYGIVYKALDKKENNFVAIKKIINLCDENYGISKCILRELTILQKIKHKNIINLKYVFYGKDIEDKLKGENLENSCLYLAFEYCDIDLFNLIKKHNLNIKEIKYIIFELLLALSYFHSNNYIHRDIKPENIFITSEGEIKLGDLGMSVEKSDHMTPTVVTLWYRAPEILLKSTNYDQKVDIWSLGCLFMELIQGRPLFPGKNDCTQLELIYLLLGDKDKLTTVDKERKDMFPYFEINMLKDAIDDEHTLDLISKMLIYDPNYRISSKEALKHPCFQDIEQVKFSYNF

In the case of `Cc1cccc(Cn2c(Cc3ccccc3)nnc2Sc2ccc([N+](=O)[O-])c(C#N)c2)c1`, the growth inhibition is 3% in test [1] and 91% (active) in test [4]. The inhibition in test [2] is 17%; in test [3], -2%. Moreover, the result in test [5], in test [6], in test [7] and in test [8] was inactive.
On to `COc1cc2nccc(Nc3ccc(NC(=O)c4ccc(C)cc4)c(O)c3)c2cc1OC`, for which the growth inhibition in test [1] was 77% (active); in test [4] it was 101% (active). Moreover, the inhibition in test [2] was 96% (active); in test [3] it was 1%. Also, the result in test [5], in test [6], in test [7] and in test [8] was inactive.
As to `CCc1ccc(S(=O)(=O)Nc2cccc(CCN3CCC(N4CCCCC4)CC3)c2)cc1`, the growth inhibition in test [1] is 20%; in test [4] it was 101% (active). In addition, the inhibition was 21% in test [2] and -4% in test [3]. Moreover, the result in test [5], in test [6], in test [7] and in test [8] was inactive.
For the molecule `O=C1CCCN1CCCNCc1ccc(-c2ccc(-c3nc4ccc(C(F)(F)F)cc4[nH]3)s2)cc1`, the growth inhibition in test [1] is 96% (active); in test [4] it was 100% (active). Besides, the inhibition was 9% in test [2] and -4% in test [3]. In addition, the outcome in test [5], in test [6], in test [7] and in test [8] was inactive.
For `O=C(Nc1cccc(C(F)(F)F)c1)c1cccc(S(=O)(=O)NC2CCN(CC3CCCCC3)C2)c1` (stereo not drawn), the growth inhibition in test [1] is 45%; in test [4] it was 101% (active). For the same molecule, the inhibition in test [2] was 37%; in test [3], -1%. Further, the outcome in test [5], in test [6], in test [7] and in test [8] was inactive.
With `CCCCCCN1CCCN(Cc2ccc(C(=O)Nc3ccc(C(C)(C)C)cc3)cc2)CC1`, the figures for the growth inhibition in test [1] and in test [4] were 32% and 100% (active), respectively. Moreover, the inhibition in test [2] was 53% (active); in test [3], -3%. Besides, the outcome in test [5], in test [6], in test [7] and in test [8] was inactive.
`Cc1ccc(Nc2nccc(Nc3ccc4c(C)[nH]nc4c3)n2)cc1F`: the growth inhibition was 1% in test [1] and 95% (active) in test [4]. In addition, the inhibition in test [2] was 6%; in test [3] it was 4%. Further, the outcome in test [5], in test [6], in test [7] and in test [8] was inactive.
`CCCCCCCCCN1CC[C@@H](CCCc2ccnc3ccc(O)cc23)[C@@H](CC)C1`: the growth inhibition is 59% (active) in test [1] and 83% (active) in test [4]. In addition, the inhibition in test [2] was 58% (active); in test [3], -3%. The result in test [5], in test [6], in test [7] and in test [8] was inactive.
As for `O=C1C=Cc2ccccc2/C1=C/c1sc(=NCc2ccccc2)n(Cc2ccccc2)c1O`, the growth inhibition in test [1] and in test [4] was 98% (active) each time. In addition, the inhibition was 0% in test [2] and -7% in test [3]. For the same molecule, the result in test [5], in test [6], in test [7] and in test [8] was inactive.
For the molecule `O=C(/C=C/c1ccc(Cl)c(Cl)c1)NCCC(CN1CCC(c2c[nH]c3ccccc23)CC1)c1ccccc1` (stereo not drawn), the growth inhibition in test [1] is 42%; in test [4], 100% (active). Also, the inhibition in test [2] is 84% (active); in test [3] it was -6%. Besides, the result in test [5], in test [6], in test [7] and in test [8] was inactive.
For `CCOc1ccc2nc3cc(NC(=O)c4ccco4)ccc3c(N)c2c1`, the growth inhibition is 56% (active) in test [1] and 101% (active) in test [4]. In addition, the inhibition in test [2] is 36%; in test [3] it was -1%. The outcome in test [5], in test [6], in test [7] and in test [8] was inactive.
As for `O=[N+]([O-])c1ccc(C=NNc2nc3ccccc3[nH]2)cc1`, the growth inhibition in test [1] was 98% (active); in test [4], 101% (active). Besides, the inhibition is 11% in test [2] and -6% in test [3]. Besides, the result in test [5], in test [6], in test [7] and in test [8] was inactive.
Consider `CCOC(=O)C(C#N)NC(=O)C=Cc1ccccc1` (stereo not drawn), for which the growth inhibition in test [1] is 9%; in test [4], 96% (active). The values for the inhibition in test [2] and in test [3] were -7% and 6%, respectively. Also, the outcome in test [5], in test [6], in test [7] and in test [8] was inactive.
With `Cc1ccccc1N1CCN(c2ccc(C(=O)Nc3ccccc3)cc2)CC1`, the growth inhibition in test [1] was 91% (active); in test [4], 89% (active). In addition, the inhibition in test [2] was 22%; in test [3], -2%. Moreover, the outcome in test [5], in test [6], in test [7] and in test [8] was inactive.
For `Cc1ccc2[nH]c(C3CCCNC3)c(-c3ccncc3)c2c1` (stereo not drawn), the growth inhibition in test [1] was 22%; in test [4], 101% (active). Moreover, the inhibition is 10% in test [2] and 0% in test [3]. Besides, the outcome in test [5], in test [6], in test [7] and in test [8] was inactive.
Take `O=C1CC(C(=O)O)CC(=O)N1`: the growth inhibition in test [1] is 88% (active); in test [4] it was 94% (active). In addition, the inhibition was -3% in test [2] and 6% in test [3]. Besides, the result in test [5], in test [6], in test [7] and in test [8] was inactive.
As to `Cc1ncc([N+](=O)[O-])n1CCOC(=O)NC(NCC1COc2ccccc2O1)C(Cl)(Cl)Cl` (stereo not drawn), the growth inhibition is 78% (active) in test [1] and 101% (active) in test [4]. Further, the inhibition in test [2] was -9%; in test [3] it was -4%. Also, the result in test [5], in test [6], in test [7] and in test [8] was inactive.
As for `COc1ccc(CN(C)CCCCc2ccc(NC(=O)COc3cccc4sc5ccccc5c(=O)c34)cc2)cc1OC`, the results for the growth inhibition in test [1] and in test [4] were 84% (active) and 100% (active), respectively. Besides, the inhibition in test [2] was 26%; in test [3] it was -1%. In addition, the result in test [5], in test [6], in test [7] and in test [8] was inactive.
With `COc1cccc(Nc2c(C(N)=O)cnc3ccc(-c4ccccc4)cc23)c1`, the growth inhibition was 99% (active) in test [1] and 98% (active) in test [4]. Besides, the inhibition in test [2] was 2%; in test [3], -2%. The result in test [5], in test [6], in test [7] and in test [8] was inactive.
For the molecule `CCOC(=O)CN1Cc2cc(NCc3ccc4ccc5nc(C)[nH]c(=O)c5c4c3)ccc2C1=O`, the growth inhibition in test [1] is 91% (active); in test [4], 84% (active). Besides, the inhibition in test [2] is 40%; in test [3], 1%. Also, the result in test [5], in test [6], in test [7] and in test [8] was inactive.
Consider `COc1ccc(Cl)cc1-c1nc(C(=O)NCCN2CCCCC2)c(C)s1`, for which the growth inhibition in test [1] was 10%; in test [4] it was 97% (active). The values for the inhibition in test [2] and in test [3] were 16% and -7%, respectively. Further, the outcome in test [5], in test [6], in test [7] and in test [8] was inactive.

The values are drawn from PubChem BioAssay.
